SMILES strings stand for the structures. About 79,000 compounds went through this panel and 15% of them were active in at least one assay; those are over-represented in the sample as a whole. Unmarked numbers belong to inactive results. Active and inactive are the calls of the source. Cut-off read from the data, not from the text of the source: active = growth inhibition above about 70%; inactive = the rest. Where a SMILES comes first, the peptide text is derived from it. [ ]: non-standard residue; d: D form. The star is where a group is joined. ξ: configuration not given here. Cbz = O=C(OCc1ccccc1)*; ξP = O=C(O)C1CCCN1

Test [1] is described as follows: NCI Yeast Anticancer Drug Screen. Data for the rad50 strain (AID 155).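 Note: 0% = growth of vehicle-only cultures of the same strain.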 The following applies: S. cerevisiae rad50 strain growth inhibition; at 50.0 µM; stronger effect = higher value. In outline: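 A DNA repair-deficient yeast mutant serves as the test organism; compound-induced growth inhibition is calculated against vehicle-treated cells.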
Test [2] can be described thus: NCI Yeast Anticancer Drug Screen. Data for the mec2-1 strain (AID 157). The following applies: S. cerevisiae mec2-1 strain, at 50.0 µM, stronger effect = higher value. In outline:
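Growth inhibition is read against vehicle-treated controls after compound exposure of the mec2-1 yeast strain, which is defective in DNA damage repair or cell cycle control.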

Test [3] in a line: NCI Yeast Anticancer Drug Screen. Data for the sgs1 mgt1 strain (AID 161).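 Note: 0% = growth of cultures given vehicle only.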 The following applies: S. cerevisiae sgs1 mgt1 strain, at 50.0 µM, stronger effect = higher value. In outline: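 Yeast cells carrying a defined DNA-repair defect were exposed to test compounds. Growth inhibition was measured relative to vehicle-treated controls.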
Test [4] can be described thus: NCI Yeast Anticancer Drug Screen. Data for the cln2 rad14 strain (AID 165).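 Note: 0% = growth equal to vehicle treated cultures.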 The following applies: S. cerevisiae cln2 rad14 strain, at 50.0 µM, stronger effect = higher value. In outline: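 Growth inhibition, relative to vehicle-treated controls, is the read-out. The test organism is a yeast strain with defined genetic alterations, cln2 rad14.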
A short description of test [5]: NCI Yeast Anticancer Drug Screen. Data for the bub3 strain (AID 167). The following applies: S. cerevisiae bub3 mutant strain, at 50.0 µM, stronger effect = higher value. A digest of the protocol: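 Inhibition values come from growth of compound-treated mutant yeast normalised to vehicle-treated controls.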
Test [6] in a line: NCI Yeast Anticancer Drug Screen. Data for the mlh1 rad18 strain (AID 175). The following applies: S. cerevisiae mlh1 rad18 strain growth inhibition; at 50.0 µM; stronger effect = higher value. A digest of the protocol: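 Cells of a genetically altered yeast strain, deficient in DNA damage repair, were treated with compound. Their growth was then compared with that of vehicle-treated cultures to give inhibition.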

`OCCSC1CCCCC1`: the growth inhibition in test [1] is 12.1%; in test [2] it was 6.35%; in test [3] it was -1.55%; in test [4], 0.1%; in test [5], -16.1%; in test [6] it was 1.5%.

Turning to `CSc1ccc(NC(=O)N(Cc2ccccc2)c2ccccc2)cc1`, the growth inhibition in test [1] was 3.75%; in test [2] it was 16.9%; in test [3], 11.9%; in test [4] it was -6.4%; in test [5], 19.2%; in test [6] it was 13.8%.

On to `N#CC1=C(N)C(c2ccccc2)(c2ccccc2)CC1`, for which the growth inhibition in test [1] was 30.4%; in test [2], 29.6%; in test [3], 8.15%; in test [4], -0.45%; in test [5], 0.4%; in test [6] it was 35.7%.

Turning to `CCOC(=O)CCC(=O)C(=O)OCC`, the growth inhibition in test [1] was 13.1%; in test [2], -24.8%; in test [3], 13.2%; in test [4] it was 20.9%; in test [5], 1.4%; in test [6], 20.1%.

Consider `Cc1ccc(SC(=O)Cc2ccc([N+](=O)[O-])cc2)cc1`, for which the growth inhibition was 96.6% (active) in test [1]; 98% (active) in test [2]; 98.2% (active) in test [3]; 88.3% (active) in test [4]; 96.2% (active) in test [5]; 96.8% (active) in test [6].

With `CC(=O)COc1ccccc1[N+](=O)[O-]`, the growth inhibition is 9.65% in test [1]; 0% in test [2]; 8.15% in test [3]; 8.95% in test [4]; 1.3% in test [5]; 15.8% in test [6].

`NC(N)=NOCC(=O)O`: the growth inhibition is -7.2% in test [1]; -14.7% in test [2]; -8.85% in test [3]; -42.5% in test [4]; 3.95% in test [5]; -16.1% in test [6].

For the molecule `CCc1ccc(NC(=O)CCC(=O)O)cc1`, the growth inhibition in test [1] is -1.15%; in test [2], -9.15%; in test [3], 4.75%; in test [4], -90.5%; in test [5], -4.9%; in test [6], -16.9%.

Regarding `Cc1ccc(S(=O)(=O)N/N=C/C(C)(c2ccccc2)c2ccccc2)cc1`, the growth inhibition in test [1] was 70.9% (active); in test [2], 52%; in test [3] it was 69.3%; in test [4], 40.2%; in test [5], 15.8%; in test [6], 47.8%.

In the case of `CCN(CC)C1=CC(=O)OC1OC` (stereo unspecified), the growth inhibition in test [1] is -9.65%; in test [2], 12.5%; in test [3], 2%; in test [4] it was 8.1%; in test [5] it was 3.05%; in test [6], -4.2%.

For the molecule `Nc1cc(N)n(C2=NCCN2)n1`, the growth inhibition is -1.5% in test [1]; -27.5% in test [2]; 8% in test [3]; 11.1% in test [4]; 0% in test [5]; -13.3% in test [6].

Regarding `CC1CC(NN(C)C)C2(C(N)=O)C(N)=NC(=O)C12C#N` (stereo unspecified), the growth inhibition was 5.45% in test [1]; 9.15% in test [2]; -23.9% in test [3]; 3.8% in test [4]; -24.7% in test [5]; -46.1% in test [6].

Turning to `O=C(CNC(=O)OCc1ccccc1)NCC(=O)N1CCCC1C(=O)O` (stereo not drawn) (Cbz-Gly-Gly-[ξP]-OH), the growth inhibition in test [1] is -1.6%; in test [2] it was 1.15%; in test [3], -4.45%; in test [4] it was 0.25%; in test [5] it was -3.65%; in test [6], -23.6%.

On to `CCC(C(=O)c1ccccc1)[n+]1ccccc1` (stereo unspecified), for which the growth inhibition in test [1] was -4.55%; in test [2] it was -16%; in test [3] it was -6.7%; in test [4] it was -15.6%; in test [5] it was 13.2%; in test [6], 3.05%.

For the molecule `CCCCCCCSCC(O)COC(c1ccccc1)(c1ccccc1)c1ccccc1` (stereo unspecified), the growth inhibition in test [1] was -17.5%; in test [2] it was -28.6%; in test [3], -29.6%; in test [4], -20%; in test [5], -21.5%; in test [6], -20.6%.

For the molecule `CC(C)(C)S(=O)(=O)CCCCl`, the growth inhibition in test [1] is 12.8%; in test [2] it was -13.9%; in test [3] it was -1.65%; in test [4] it was -8.5%; in test [5] it was 13.2%; in test [6] it was 13.5%.

`COc1ccc2c(c1)CCCN1Cc3cc(OC)c(OC)cc3CC21` (stereo unspecified): the growth inhibition in test [1] was -29.7%; in test [2], 8.65%; in test [3], -33.8%; in test [4], 14%; in test [5] it was -1.1%; in test [6] it was -3.9%.

Consider `CCCNC(=S)/N=C\c1c(O)c2ccccc2oc1=O`, for which the growth inhibition in test [1] was -38.8%; in test [2], -56.8%; in test [3], -35%; in test [4] it was -0.45%; in test [5], -0.2%; in test [6], -5.4%.

Regarding `CC1(C)C(=NNC(=O)C[N+](C)(C)C)C(C)(C)C1=NNC(=O)C[N+](C)(C)C`, the growth inhibition in test [1] is -0.4%; in test [2], -11.9%; in test [3] it was -32.9%; in test [4], -46.4%; in test [5], -0.15%; in test [6], -13.5%.

`C(#Cc1ccccc1)/C=C/C(=C\c1ccccc1)c1ccccc1`: the growth inhibition is 6.6% in test [1]; 4.9% in test [2]; -4.9% in test [3]; 11.8% in test [4]; 20.8% in test [5]; 33.5% in test [6].

Turning to `O=C(CC(O)(C(F)(F)F)C(F)(F)F)c1cccs1`, the growth inhibition in test [1] was 3.65%; in test [2], 15.4%; in test [3], 3.75%; in test [4], -34.9%; in test [5], -5.15%; in test [6], 7.5%.

The values are drawn from PubChem BioAssay (NCI).
